Hits are enriched below; roughly 12% of the tested compounds scored in any of these assays.
AMA1 RON2 block: AMA1-RON2 (P. falciparum) interaction inhibition; AlphaScreen AMA1-biotinylated RON2 peptide binding; Potency, µM (doses to about 58.2 µM), for the others: top-dose activity change, negative = inhibition, actives largely listed as inhibitors; hit rate 0.2% among 360,000; AID 720542;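 note: 0% = vehicle wells and -100% = peptide control; nearly all actives have a fitted effect of over 45% in size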
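AMA1 (3D7) with his tag at 25 nM final met compounds first, then biotinylated RON2 peptide at 25 nM; detection used donor plus acceptor beads, 10 µg/mL apiece, read by AlphaScreen after 30 min at room temperature.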
Pf growth 96h: P. falciparum growth inhibition at 96 hours; hit rate 6.9% among 320,000; P. falciparum luciferase reporter growth, 96 h; Potency, µM (doses to about 28.7 µM), for the others: top-dose activity change, negative = inhibition, usual class: inhibitors; note: % is set by controls: 0 for no effect and ±100 for the full control effect
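Luminescence readout: decreased luciferase signal marks inhibited growth of reporter-expressing P. falciparum in infected red cells (2% hematocrit, 0.05% parasitemia final), exposed to compound two generations (96 h, 37 C, 5% CO2).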
NS1 function inh: influenza NS1 inhibition. AID 2326. Potency, µM (titrated, usually from 46.1 µM), for inactives: top-dose activity, positive = more growth. hit rate 0.4% among 270,000; calls by dose curve; note: actives are rising curves; nearly all actives have a fitted effect of over 50% in size
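In this qHTS, NS1 from influenza A is expressed in budding yeast, where it slows growth. Cells are switched from glucose to 2% galactose medium (pH 6.0, -URA), treated with compound, and growth recovery is read at OD600.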
HCV inh: HCV inhibition; Huh7.5.1 HCVcc-Cre infection, luciferase reporter, 44 h; Potency, µM (series often up to 41.8 µM), for inactives: at the highest dose activity change, negative = inhibition, hits mostly inhibitors; hit rate 3.4% among 340,000; note: % is set by controls: 0 for no effect and ±100 for the full control effect
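Compounds are dispensed onto cells plated 4 h earlier at 1,000 per well, with HCVcc-Cre virus (about 0.5 moi) added next. Following 44 h of culture, luminescent signal is measured for 15 sec after 15 min with substrate at room temperature.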
Pf growth 48h: inhibits P. falciparum growth in the first generation, 48 h; P. falciparum luciferase growth in erythrocytes, 48 h; Potency, µM (series often up to 28.7 µM), for the others: at the top dose activity change, negative = inhibition, actives largely listed as inhibitors; hit rate 5.9% among 310,000; AID 504832; note: % is set by controls: 0 for no effect and ±100 for the full control effect
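Compounds are pin-transferred into medium, infected erythrocytes (2% hematocrit, 0.1% parasitemia final) are added, and plates sit one parasite generation at 37 C in 5% CO2. Detection reagent is then added and luminescence measured.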
SARS PLpro yeast: inhibitors of SARS-CoV papain-like protease in yeast | S. cerevisiae expressing SARS-CoV PLpro, growth rescue | Potency, µM (titrated, usually from 32.9 µM), inactives show top-dose activity, positive = growth rescue, hits mostly activators | hit rate 0.19% among 330,000; calls by dose curve; note: 0% is about no effect; nearly all actives have a fitted effect of over 55% in size
Starred values were filed as active, the others as inactive; ? = inconclusive; . = no result given; [ ] = another dose, or the depositor's remark. Unless noted, calls come from the whole dose curve; as a rule, active = well fitted curve in the direction sought with a large enough effect; inconclusive = small, poorly fitted or top-dose-only effect, or another doubt; inactive = no such curve, though single readings can be large; an effect the other way counts as inactive or inconclusive. Potency is the fitted concentration of half-maximal effect.

SMILES	AMA1 RON2 block	Pf growth 96h	NS1 function inh	HCV inh	Pf growth 48h	SARS PLpro yeast
COC(=O)c1sccc1N/N=C/c1cccc(OC)c1O	11%	85%	7%	-2%	281%	-37%
Cn1c2cc(Br)sc2c2cnn(Cc3ccc(F)cc3)c(=O)c21	.	14%	.	.	?	-1%
COc1ccc(NS(=O)(=O)c2cc(NC(=O)c3ccc(=O)[nH]c3)ccc2C)cc1	2%	-16%	.	-21%	14%	1%
CCCn1c(NCc2cccc(OC)c2O)nc2ccccc21	-4%	107%	-9%	?	12µM*	-4%
O=C(O)Cn1c(SCCOc2ccccc2)nc2ccccc21	-2%	8.3µM*	1%	3%	13%	.
CC(C)CNC(=O)Cn1nc(C(F)(F)F)c2c1CCCC2	-9%	10µM*	3%	2%	20%	0%
CCN(CC)S(=O)(=O)c1ccc(-c2nnco2)cc1	12%	13µM*	4%	8%	-26%	9%
CC(C)Cn1cc(C(=O)NCCCOC(C)C)c2c3ccccc3n(C)c2c1=O	-1%	?	-4%	-10%	.	3%
O=C(C[C@@H]1C/C=C\CCCC(=O)OC[C@@H]2CCCN2C1=O)N[C@@H](CO)Cc1ccccc1	-8%	.	.	11%	.	-4%
COc1ccc(C(CNC(=O)C(C)Oc2ccc(Br)cc2)N2CCCCC2)cc1 (configuration not stated)	-8%	?	.	?	13µM*	0%
COc1cc([N+](=O)[O-])c2nccnc2c1	-8%	9.3µM*	4%	17%	17%	-1%
Cc1ccc(CN(Cc2ccccc2)C(=S)NCC(=O)NCc2cccnc2)o1	0%	-5%	.	10%	12µM*	5%
COc1ccc(-c2ccc(C(=O)NCc3ccco3)c3occc23)c(C)c1	-19%	.	.	.	.	.
C=CCN(CC=C)C(=O)c1cccc(S(=O)(=O)N2c3ccccc3CC2C)c1 (configuration not stated)	4%	?	7%	?	2.3µM*	-1%
CN1OC[C@@H]2CN[C@H](c3cccc(Oc4ccccc4)c3)C[C@@H]21	-6%	.	.	.	.	.
COc1ccccc1N1CCN(C(=O)CN2C(=O)c3cccc4cccc(c34)C2=O)CC1	0%	28%	0%	?	?	1%
CCCn1c(=O)c2c(nc3n2CCN3Cc2ccco2)n(C)c1=O	0%	6%	.	-19%	-17%	0%
O=C(C[n+]1cccc(CNC(=O)c2ccc(OC(F)F)cc2)c1)c1ccccc1	40%	?	?	-4%	-6%	1%
Clc1cccc(Cl)c1NC1=NCCN1	.	12µM*	1%	.	-14%	9%
COc1cccc(CNC(=O)C(NS(=O)(=O)c2ccc3c(c2)CCN3C(C)=O)C(C)C)c1 (configuration not stated)	11%	-11%	-3%	0%	-10%	1%
COc1cc(-c2cccs2)cc(=O)c2c(C)oc(C)c12	-6%	12µM*	-13%	11µM*	?	9%
O=C(c1[nH]c(C(F)(F)F)nc1-c1ccccc1)N1CCN(c2ncccc2C(F)(F)F)CC1	1%	.	.	.	.	.
O=Cc1cc2ccccc2nc1SCCCF	-1%	0%	.	-3%	?	-2%
CCOC(=O)C1CN(S(=O)(=O)c2ccc(C)cc2)CCN1S(=O)(=O)c1ccc(C)cc1 (configuration not stated)	7%	15µM*	-61%	-6%	?	-1%
Cc1ccc(Nc2nc(-c3sc(NC(=O)c4cccc(Cl)c4)nc3C)cs2)cc1	.	4.1µM*	25%	.	2.3µM*	1%
SMILES	AMA1 RON2 block	Pf growth 96h	NS1 function inh	HCV inh	Pf growth 48h	SARS PLpro yeast
CCOc1ccc(N(CC(=O)N2CCCCCC2)S(=O)(=O)c2ccc(F)cc2)cc1	-1%	81%	5%	12%	-15%	-7%
COC(=O)C1=CN(C(C)C)C=C(C(=O)OC)C1c1cc(Br)c(OC)c(OC)c1	54%	7.4µM*	-28%	-4%	4.7µM*	5%
O=C(N/N=C/c1ccc(Cl)cc1)c1sccc1OCc1ccc(F)cc1	40µM*	9.3µM*	2%	?	?	2%
COc1ccc(/C=C2\Sc3ccc(C(=O)N4CCCC4)cc3N(C)C2=O)cc1OC	9%	?	15%	-15%	2.3µM*	-4%
CCOc1ccc2nc(NC(=O)CSc3nc4ccccc4c(=O)n3Cc3ccco3)sc2c1	3%	1.3µM*	4%	?	?	2%
O=C(Nc1ccc(-c2csc(Nc3ccccc3)n2)cc1)c1cccc(C(F)(F)F)c1	0%	?	16%	?	?	-5%
CC(C)c1ccc(/C=C2\C=C(c3ccc4ccccc4c3)OC2=O)cc1	.	.	-11%	.	.	.
O=C(Cc1ccccc1)Nc1nc2ccccc2[nH]1	42%	.	0%	11%	58%	6%
O=C(O)Cn1nc(-c2ccccc2)ccc1=O	8%	3.3µM*	21%	-3%	-17%	4%
CC(=NNc1ccc([N+](=O)[O-])cn1)c1ccc(N)cc1	-5%	.	.	18%	.	.
COCCNC(=O)c1cccc(OC2CCN(Cc3cccc(C(C)=O)c3)CC2)c1	-6%	0%	18%	-26%	-10%	-2%
COc1cc2c(cc1NC(=O)CN(C)Cc1nc3ccccc3c(=O)[nH]1)oc1ccccc12	19%	?	-30%	?	5.2µM*	-2%
COc1cccc(-n2cn[nH]c2=S)c1	33%	43%	.	5%	17%	1%
CCOC(=O)c1ccc(N=C2SC(C(=O)Nc3ccc(C(=O)O)cc3)CC(=O)N2Cc2cccs2)cc1 (configuration not stated)	-10%	13%	.	28%	?	0%
CCCC(C)NC(=O)COc1ccc(Sc2ccc(OCC(=O)NC(C)CCC)cc2)cc1 (configuration not stated)	-19%	?	5%	?	7.4µM*	17%
